Source: PubChem BioAssay AID1159524 (National Center for Advancing Translational Sciences (NCATS), 2015)
Hit rate of the full screen: of about 410,000 compounds, about 5,100 (1.2%) were called active. Inconclusive results (about 8%) are left out. The call rests on the fitted dose curve; tested in HEK293T cells. The entries come from a sample that favours actives as a whole. Entries that show only a call come without a potency.

Test: High Throughput Screening for Foot and Mouth Disease Virus Antivirals; further: read-out not given here; nearly all actives have a fitted effect of over 45% in size
Details: FMDV antiviral cell-based qHTS; series mostly up to 57.9 µM
Potency means the concentration at half of the fitted maximal effect.

Compound	Potency
CC(C)(CNC(=O)Cc1ccc(Cl)cc1Cl)N1CCOCC1	inactive
CCN(CCCNC(=O)CSc1cc(=O)n(C)c2cc(Cl)ccc12)c1cccc(C)c1	inactive
COC(C/C=C/C(=O)[C@@H](C)OCc1ccccc1)OC	39.8 µM (active)
C1CC[C@H]([C@@]23C[C@H](C[C@H]4CCCN[C@H]42)[C@@H]2CCCCN2C3)NC1	inactive
COc1ccccc1CC(=O)Nc1ccc(S(=O)(=O)N2CCCC2)cc1	inactive
CCC(C)(C)c1ccc(OCC(=O)N(C)C)c(C(C)(C)CC)c1	31.6 µM (active)
COc1cccc(-c2cc(NCCc3c[nH]c4ccc(OC)cc34)ncn2)c1	inactive
O=C1/C(=C\c2ccc([N+](=O)[O-])cc2)CS(=O)(=O)C/C1=C/c1ccc([N+](=O)[O-])cc1	2.24 µM (active)
Fc1ccc2[nH]c3c(N4CCSCC4)ncnc3c2c1	3.16 µM (active)
CC(C)NC[C@H](O)c1ccc2ccccc2c1	inactive
CCOC(=O)C(=Cc1ccccc1OC)C(=O)OCC	28.2 µM (active)
C/C(CCc1ccccc1)=N\NC(=O)c1ccc(CN2CCOCC2)cc1	inactive
O=C(NCCCN1CCN(c2cccc(Cl)c2)CC1)c1nnc(Cc2ccc(F)cc2Cl)o1	inactive
CCOc1ccc(CNC(=O)c2ccc3nc(CC)c(CC)nc3c2)cc1OC	inactive
O=c1oc2ccccc2cc1-c1cn(-c2ccccc2)c(=S)[nH]1	12.6 µM (active)
CCCCNC(=O)CN1C(=O)NC(Cc2ccccc2)(Cc2ccccc2)C1=O	inactive
CCCCCCCCCCCCCCCC(=O)OC/C=C(C)/C=C/C=C(C)/C=C/C1=C(C)CCCC1(C)C	inactive
O=c1c(CN2CCOc3ccc(CN4CCC(Oc5cccnc5)CC4)cc3C2)coc2ccccc12	inactive
CCC(CC)C(=O)N1CCc2cc(OC)c(OC)cc2C1COc1ccc(F)cc1 (centres undefined)	inactive
COc1cccc(CNC(=O)Cc2csc3nc(-c4ccccc4)cn23)c1	inactive
CC(C)=CCC/C(C)=C/CC/C(C)=C/CC/C(C)=C/CO	inactive
COC(=O)c1ccccc1NC(=O)Cn1c(=O)cc(C)c2c(C)nn(-c3cccc(Cl)c3C)c21	inactive
CCNc1nc2[nH]c(=O)c3c(c2s1)OC(N)=C(C#N)C3c1cccs1 (centres undefined)	inactive

Compound	Potency
CCCC(=O)Nc1ccc(NC(=O)c2sc3ccccc3c2Cl)cc1	inactive
CCOC(=O)c1c(NC(=O)COc2cc(C)ccc2C(C)C)sc(C)c1C	inactive
C=CCN1CCC2(C)c3cc(O)ccc3CC1[C@@H]2C (some centres undefined)	inactive
C[C@@H]1C[C@@H]2O[C@H]2/C=C\C=C\C(=O)Cc2c(Cl)c(O)cc(O)c2C(=O)O1	0.1 µM (active)
COc1cc(C2c3c(oc4ccccc4c3=O)C(=O)N2c2nc(C)c(C)s2)ccc1O (centres undefined)	inactive
O=C(NCCc1ccc(F)cc1)c1ccc(S(=O)(=O)N2CCCCC2)cc1	inactive
O=C(c1cc(C(F)(F)F)cc(C(F)(F)F)c1)N1CCC2(CCCN(Cc3ccncc3)C2)CC1	inactive
Cc1cc(-c2ccnc(-n3ncc(C(=O)NC(C)(C)CO)c3C3CC3)n2)c(C)s1	inactive
CCn1c2ccccc2c2nnc(SCC(=O)O)nc21	inactive
CC(C)CC(NS(=O)(=O)c1ccc2c(c1)oc(=O)n2C)C(=O)NCc1ccccc1Cl (centres undefined)	inactive
COc1ccc(N)cc1NC(=O)CN1CCOCC1	inactive
CN(C)C1=NC[C@H](Cc2ccccc2)N1CCc1ccc(F)cc1	inactive
COC(=O)N1CCC[C@@]2(CCN(C(=O)NC(C)C)C2)C1	inactive
O=C(/C=C/c1cnc2ccccc2n1)NC1CCCCCC1	inactive
COc1ccc(Oc2ncc3nc(-c4ccc(F)cc4)c(=O)n(C)c3n2)cc1	inactive
CC1(C(=O)O)CCN1C(=O)/C=C/c1ccccc1 (centres undefined)	inactive
COc1ccc(-c2noc(-c3ccc(N4CCN(c5ccccc5)CC4)c([N+](=O)[O-])c3)n2)cc1OC	inactive
CN[C@@H]1[C@H](O[C@H]2[C@H](O[C@H]3[C@H](O)[C@@H](O)[C@H](N=C(N)N)[C@@H](O)[C@@H]3N=C(N)N)O[C@@H](C)[C@]2(O)CO)O[C@@H](CO)[C@H](O)[C@H]1O	inactive
CN(C)C(=O)c1ccc(-c2cncnc2NC2CCNCC2)cc1	inactive
COc1ccc(/C=C2\NC(=O)[C@@H]3Cc4ccccc4CN3C2=O)cc1	inactive
Cc1cccc(CNc2cc(-c3ccccc3Cl)ncn2)c1	inactive
CCN(CC)c1cc(NC2CCCCC2)c2c3c(onc13)-c1ccccc1C2=O	inactive
CCOc1ccccc1N(CC)C(=O)Nc1cn(C)c(=O)c2ccccc12	inactive

Compound	Potency
O=C(Nc1nc2ccc(F)cc2s1)c1nc(SCc2ccccc2F)ncc1Cl	inactive
COC(=O)c1c(OCc2ccc(F)cc2)cc(=O)n2c1CCN(Cc1ccc3cccnc3c1)CC2	inactive
CN(Cc1cn(Cc2ccc(C(F)(F)F)cc2)nn1)C1CN(Cc2cn(Cc3ccc(C(F)(F)F)cc3)nn2)S(=O)(=O)C1 (centres undefined)	17.8 µM (active)
Cc1ccc(OCCCC(=O)N2CCOCC2)c(C)c1	inactive
Cn1c(=O)c2c(SCC(=O)NCC3CCCO3)nc(-c3ccccc3F)nc2n(C)c1=O (centres undefined)	inactive
O=c1cc(CN2CCN(S(=O)(=O)/C=C/c3ccccc3)CC2)c2ccc(O)cc2o1	inactive
Cc1nc(/N=C(\N)NC(=O)NC2CCCCC2)nc2ccccc12	31.6 µM (active)
CN(C)S(=O)(=O)c1ccc(C(=O)NCC(C)(C)N2CCOCC2)cc1	inactive
CCCCNC(=O)c1ccc2c(c1)NC(=O)C(C(C)C)N2 (centres undefined)	inactive
O=C(c1cccc(F)c1)N1CCC2(CCCN(Cc3ccncc3)C2)CC1	inactive
CCOc1ccccc1C(=O)NCC(c1ccc(N(C)C)cc1)N1CCCC1 (centres undefined)	inactive
Cc1n[nH]c(C)c1S(=O)(=O)N1CCCC(C(=O)NCC2COc3ccccc3O2)C1 (centres undefined)	inactive
COc1cc(=O)n2c(c1C(=O)NCc1ccco1)CCN(Cc1ccccc1)CC2	inactive
CC1CCN(S(=O)(=O)c2ccc3c(ccn3CCC(=O)NCc3ccc(N(C)C)cc3)c2)CC1	inactive
O=C(CSc1ncc(CO)n1Cc1ccc(Cl)cc1)NCc1ccc(F)cc1	inactive
COCCn1c(=O)c(CCc2ccccc2)nc2cncnc21	inactive
Cc1ccc(Nc2c3c(nc4ccccc24)CCC3)cc1	17.8 µM (active)
COc1ccc(C2CC(=O)N(Cc3ccccc3C)c3c2c(C)nn3-c2nc(C)cc(C)n2)c(OC)c1 (centres undefined)	inactive
NS(=O)(=O)c1ccc(CCNC(=O)CN2C(=O)c3ccccc3S2(=O)=O)cc1	inactive
CC(C)NC(=O)N1CCCC2(CCN(C(=O)c3cccn3C)CC2)C1	inactive
CC(C)c1cnc(NC(=O)Cc2ccccc2)s1	inactive
Cc1ccc(-c2csc(NC3OC(=O)c4ccccc43)n2)cc1 (centres undefined)	20 µM (active)
COc1ccc(-n2nnc(-c3nsc(NC(=O)c4ccc(C)c(C)c4)n3)c2C)cc1Cl	inactive

Compound	Potency
COC(=O)c1ccc(CN2CCCC(C(=O)Nc3cccc(-n4cnnn4)c3)C2)cc1 (centres undefined)	28.2 µM (active)
CC1C(O)CC2C(C(=O)O)=CO[C@@H](O[C@H]3OC(CO)C(O)C(O)C3O)C21 (some centres undefined)	inactive
O=c1c(CCc2ccccc2)nc2cncnc2n1C1CC1	inactive
CCc1ccccc1NC(=O)CSc1nc(C)c(C(=O)Nc2ccccc2)c(-c2ccc(Cl)cc2)c1C#N	inactive
C=CC(C1=CC(=O)C=CC1=O)c1ccc(O)cc1 (centres undefined)	inactive
Cc1cccc(C(CC(=O)NCC2(c3ccccc3)CCCC2)c2ccccc2)c1O (centres undefined)	inactive
O=C(c1ccncc1)N1CCC2(CCN(Cc3cc(C(F)(F)F)cc(C(F)(F)F)c3)CC2)CC1	inactive
O=C(O)C(O)[C@@](O)(Cc1ccc(O)cc1)C(=O)O (some centres undefined)	inactive
Cc1cc(C(=O)COc2ccccc2[N+](=O)[O-])c(C)n1-c1cccc(S(=O)(=O)N2CCOCC2)c1	12.6 µM (active)
CC(=O)Nc1cc(C(=O)NCc2ccc(F)cc2)ccc1Sc1ccc(F)cc1	inactive
O=C1c2ccccc2C(=O)N1CCC#Cc1ccc2cc(C3(O)CCCCC3)oc(=O)c2c1	39.8 µM (active)
CC(=O)Nc1cccc(/C(C)=N/NC(=O)c2c(-c3ccccc3Cl)noc2C)c1	25.1 µM (active)
Cc1nnc(SCCCCSc2nnc(C)c(=O)[nH]2)[nH]c1=O	inactive
CCOC(=O)/C(=C\c1ccc([N+](=O)[O-])cc1)C(=O)c1cc(C(C)=O)c(Nc2ccccc2)s1	15.8 µM (active)
CCOC(=O)c1c(S(=O)(=O)N2CCCC(C(=O)NCc3cccc(C)c3)C2)c(C)n(C)c1C (centres undefined)	inactive
O=C(NCc1ccco1)C1(c2ccc(Cl)cc2)CCCC1	inactive
COc1ccc(NC(C)=O)cc1NC(=O)CN1CCN(c2ccc(F)cc2)CC1	inactive
Nc1ncnc2c1ncn2C1CC(O)C(CO)O1 (centres undefined)	inactive
COc1cccc(N2CCN(S(=O)(=O)c3ccc4c(c3)CCCN4C(C)=O)CC2)c1	inactive
Cc1ccc2nc(-c3ccc(C)c(NC(=O)Cc4ccccc4)c3)oc2c1	inactive
